Laboratory results from PubChem BioAssay AID1159580 (chemical genetic matrix, 2015).
Hit rate of the full screen: of about 5,500 compounds, about 2,000 (36%) were called active. Another 18% or so got no clear call; they are omitted. No stated cut-off is given here; in the data, active means normalized growth mostly below about 0.91 (no sharp cut-off); inconclusive means no clear call, values can overlap the other calls; inactive means mostly above about 0.92. The list shows a part of the results.

Assay: chemical genetic growth profiling, strain panel (AID 1159580);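 further: tested at 20 µM; growth read once vehicle control cultures reached saturation at 30 °C; 1 = growth at the plate median or of vehicle wells; lower values mean less growth of the strain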
Details: S. cerevisiae deletion strains, growth OD

Measured: normalized growth

COc1ccc(C2CNC(=O)C2)cc1OC1CCCC1 (stereo unspecified)
inactive: locus YAL013W, strain DEP1, active compounds read low 1.01 | locus YAL021C, strain ccr4, active compounds read low 1 | locus YAL026C, strain drs2, active compounds read low 1.02 | locus YAL030W, strain snc1, active compounds read low 1.02 | locus YAL040C, strain CLN3, active compounds read low 0.999 | locus YBL061C, strain skt5, active compounds read low 1.01 | locus YBR009C, strain hhf1, active compounds read low 1.02 | locus YBR023C, strain chs3, active compounds read low 1.01 | locus YBR171W, strain sec66, active compounds read low 1.02 | locus YBR231C, strain swc5, active compounds read low 1.02 | locus YBR279W, strain paf1, active compounds read low 1.01 | locus YCL011C, strain gbp2, active compounds read low 1.01 | locus YCL016C, strain dcc1, active compounds read low 1.01 | locus YCL061C, strain MRC1 (second series), active compounds read low 1 | locus YCL061C, strain MRC1, active compounds read low 1.01 | locus YCL069W, strain vba3, active compounds read low 1.01 | locus YCR088W, strain abp1, active compounds read low 1.01 | locus YDL005C, strain med2, active compounds read low 0.996 | locus YDL040C, strain nat1, active compounds read low 1.01 | locus YDR001C, strain nth1, active compounds read low 1.01 | locus YDR069C, strain doa4, active compounds read low 1.02 | locus YDR137W, strain rgp1, active compounds read low 1.02 | locus YDR159W, strain sac3, active compounds read low 1.03 | locus YDR195W, strain ref2 1.01 | locus YDR297W, strain sur2, active compounds read low 1.01 | locus YDR334W, strain swr1, active compounds read low 1.01 | locus YDR335W, strain msn5, active compounds read low 1.01 | locus YDR363W, strain ESC2, active compounds read low 1.01 | locus YDR392W, strain spt3, active compounds read low 1.04 | locus YEL003W, strain gim4, active compounds read low 1.01 | locus YEL037C, strain rad23, active compounds read low 0.965 | locus YEL061C, strain CIN8 (second series), active compounds read low 1.01 | locus YER002W, strain NOP16, active compounds read low 0.993 | locus YER015W, strain faa2, active compounds read low 1 | locus YER016W, strain bim1, active compounds read low 1.01 | locus YER111C, strain swi4, active compounds read low 1.02 | locus YER155C, strain BEM2 (second series), active compounds read low 1.04 | locus YFR010W, strain ubp6, active compounds read low 1 | locus YGL167C, strain pmr1, active compounds read low 1.01 | locus YGL173C, strain kem1, active compounds read low 1.01 | locus YGL227W, strain vid30, active compounds read low 1.01 | locus YGL240W, strain doc1, active compounds read low 1.02 | locus YGL253W, strain hxk2, active compounds read low 1.03 | locus YHR013C, strain ard1, active compounds read low 1.04 | locus YHR027C, strain rpn1, active compounds read low 1.01 | locus YHR142W, strain chs7, active compounds read low 0.98 | locus YJL092W, strain hpr5, active compounds read low 1 | locus YJL095W, strain BCK1 (second series), active compounds read low 1.01 | locus YJL115W, strain asf1, active compounds read low 1.01 | locus YJL129C, strain trk1, active compounds read low 1.02 | locus YJL154C, strain vps35, active compounds read low 1 | locus YJL164C, strain tpk1, active compounds read low 0.999 | locus YJL166W, strain qcr8, active compounds read low 1.02 | locus YJL187C, strain SWE1, active compounds read low 1.01 | locus YJR075W, strain HOC1, active compounds read low 1.01 | locus YKL160W, strain elf1, active compounds read low 0.998 | locus YKR026C, strain gcn3, active compounds read low 0.994 | locus YKR091W, strain srl3, active compounds read low 1.01 | locus YLL001W, strain dnm1, active compounds read low 1.01 | locus YLL026W, active compounds read low 1.02 | locus YLL041C, strain sdh2, active compounds read low 1.01 | locus YLR027C, strain aat2, active compounds read low 1.01 | locus YLR221C, strain rsa3, active compounds read low 1.01 | locus YLR258W, strain gsy2, active compounds read low 1.01 | locus YLR262C, strain YPT6 (second series), active compounds read low 1.02 | locus YLR320W, strain mms22, active compounds read low 1.02 | locus YLR342W, strain FKS1, active compounds read low 1 | locus YLR357W, strain rsc2, active compounds read low 1.01 | locus YLR370C, strain arc18, active compounds read low 1.02 | locus YLR384C, strain iki3, active compounds read low 0.999 | locus YML120C, strain ndi1, active compounds read low 1.01 | locus YMR058W, strain fet3, active compounds read low 1.02 | locus YMR125W, strain sto1, active compounds read low 1.02 | locus YMR129W, active compounds read low 1.02 | locus YMR205C, strain PFK2, active compounds read low 1.03 | locus YMR231W, strain pep5, active compounds read low 1 | locus YMR263W, strain SAP30, active compounds read low 1 | locus YMR307W, strain GAS1, active compounds read low 1.03 | locus YNL071W, strain lat1, active compounds read low 1.02 | locus YNL175C, strain NOP13, active compounds read low 1.01 | locus YNL197C, strain WHI3, active compounds read low 1.01 | locus YNL209W, strain ssb2, active compounds read low 1.01 | locus YNL224C, strain SQS1, active compounds read low 0.995 | locus YNL248C, strain rpa49, active compounds read low 0.974 | locus YNL322C, strain KRE1 (second series), active compounds read low 0.996 | locus YNR049C, strain mso1, active compounds read low 1 | locus YOR001W, strain rrp6, active compounds read low 1 | locus YOR070C, strain gyp1, active compounds read low 1 | locus YOR080W, strain dia2, active compounds read low 1.01 | locus YOR083W, strain WHI5 (second series), active compounds read low 1.01 | locus YOR083W, strain WHI5, active compounds read low 0.988 | locus YOR106W, strain vam3, active compounds read low 0.989 | locus YOR265W, strain rbl2, active compounds read low 1.01 | locus YOR270C, strain vph1, active compounds read low 1.03 | locus YOR290C, strain snf2, active compounds read low 0.996 | locus YPL051W, strain arl3, active compounds read low 1 | locus YPL055C, strain LGE1, active compounds read low 0.996 | locus YPL078C, strain atp4, active compounds read low 0.988 | locus YPL106C, strain sse1, active compounds read low 1.04 | locus YPL240C, strain hsp82, active compounds read low 1 | locus YPL241C, strain CIN2, active compounds read low 1
